Records with an inconclusive call do not appear. A number with no mark means an inactive call. Calls follow the shape of the dose curve; as a rule, active = well fitted curve in the direction sought with a large enough effect; inconclusive = small, poorly fitted or top-dose-only effect, or another doubt; inactive = no such curve, though single readings can be large or run the other way.

Chain of Polyunsaturated fatty acid lipoxygenase ALOX15 (Homo sapiens) (P16050 whole entry, looked up): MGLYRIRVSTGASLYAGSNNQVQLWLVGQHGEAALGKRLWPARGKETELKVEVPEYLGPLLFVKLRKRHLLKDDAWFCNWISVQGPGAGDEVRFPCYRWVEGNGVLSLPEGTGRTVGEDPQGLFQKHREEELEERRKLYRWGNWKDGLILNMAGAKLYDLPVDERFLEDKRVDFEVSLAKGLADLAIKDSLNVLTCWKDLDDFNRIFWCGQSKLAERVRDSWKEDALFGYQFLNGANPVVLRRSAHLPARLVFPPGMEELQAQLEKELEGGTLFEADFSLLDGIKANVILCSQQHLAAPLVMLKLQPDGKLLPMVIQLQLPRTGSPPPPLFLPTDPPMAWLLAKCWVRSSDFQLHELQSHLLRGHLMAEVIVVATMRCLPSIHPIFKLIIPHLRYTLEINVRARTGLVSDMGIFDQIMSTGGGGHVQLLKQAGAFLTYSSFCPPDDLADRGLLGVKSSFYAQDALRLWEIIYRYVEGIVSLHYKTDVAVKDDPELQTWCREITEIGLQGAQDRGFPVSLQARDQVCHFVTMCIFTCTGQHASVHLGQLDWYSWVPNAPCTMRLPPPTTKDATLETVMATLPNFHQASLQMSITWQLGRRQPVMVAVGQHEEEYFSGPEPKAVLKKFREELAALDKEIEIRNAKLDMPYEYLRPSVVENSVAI

The target in the assay is Polyunsaturated fatty acid lipoxygenase ALOX15 (Homo sapiens) (UniProt P16050). Briefly: Counterscreen qHTS for inhibitors of human arachidonate 12S-lipoxygenase (ALOX12): ALOX15 Assay. Also: 0% is about no effect. The following applies: purified ALOX15 enzyme activity; series mostly up to 110 µM; activity change, negative = inhibition: at the top concentration. An outline of the steps:
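Xylenol orange–ferric complex formation, read as the 573 nm to 405 nm absorbance ratio, tracks product from 50 uM arachidonic acid turned over for 30 min at RT. Enzyme is 40 nM ALOX15, pH 7.5 HEPES buffer, compound-preincubated 15 min.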
For the compound `CN(C)C(=O)N1Cc2ccccc2OC2(CCN(C(=O)Cc3cnc[nH]3)CC2)C1`, the “activity change, negative = inhibition” value was 9.22%.

`CCOCCNc1ncnc2c1CN(C1CCCNCC1)C(=O)CN2C` (centres undefined): the “activity change, negative = inhibition” value was -14.8%.

For the compound `CN1CC(=O)N(C2CCCNCC2)Cc2c1ncnc2N1CCSCC1` (centres undefined), the “activity change, negative = inhibition” value is 4.09%.

As for `CC(C)[S+](=O)([O-])N1CCN(c2ccc(C=O)cc2)C(=O)C1`, the “activity change, negative = inhibition” value is 15.7% [at 146 µM].

As to `COc1ccc(-c2cc(C(=O)NC3CC3)c3c(C)nn(-c4ccccc4)c3n2)cc1`, the “activity change, negative = inhibition” value is -28.5%.

On to `COc1ccc(CNc2ncnc3c2CN(C2CCNCC2)C(=O)CN3C)cc1`, for which the “activity change, negative = inhibition” value is -36.3%.

In the case of `CN(c1ccccc1)C1CNC1`, the “activity change, negative = inhibition” value was -29.5% [at 233 µM].

Take `COc1cccc(N2C(=O)NC(=NC3CCCC3)C23CCN(CC2CC2)C3)c1` (centres undefined): the “activity change, negative = inhibition” value is -4.92%.

Take `C[S+](=O)([O-])N1Cc2ccccc2OC2(CCN(C(=O)c3ccc(N)nc3)CC2)C1`: the “activity change, negative = inhibition” value is -15.1%.

As for `Cc1ccc(-c2ccc(CN)cc2)cc1Cl`, the “activity change, negative = inhibition” value was 24.8% [at 146 µM].

Turning to `CN1CC(=O)N(C2CNC2)Cc2c(NC3CC3)ncnc21`, the “activity change, negative = inhibition” value was -21.8% [at 146 µM].

Take `CCC(=O)N1Cc2ccccc2CC2(CCCCN2CC2CCNC2)C1` (centres undefined): the “activity change, negative = inhibition” value was -2.21%.

Take `O=C1NCc2ccccc2CC12CCCN2Cc1ccc(OC(F)(F)F)cc1` (centres undefined): the “activity change, negative = inhibition” value is -12.6%.

For the compound `CC(=O)Nc1ccc(CN2CCC(c3nc4ccc(C)cc4c(=O)[nH]3)CC2)cc1`, the “activity change, negative = inhibition” value was 6.35%.

On to `CCCN1CCCC2(Cc3ccccc3CN(C(=O)Cc3ccccc3)C2)C1` (centres undefined), for which the “activity change, negative = inhibition” value is -27.1%.

Turning to `O=C(c1ccccc1)N1Cc2ccccc2CC2(CCN(CC3CCNC3)C2)C1` (centres undefined), the “activity change, negative = inhibition” value was 5.43%.

For the compound `Cc1cc(Cl)ccc1-c1cccc(C=O)c1`, the “activity change, negative = inhibition” value was 8.77% [at 146 µM].

Turning to `O=C(c1ccc(C(F)(F)F)cc1)N1CC(Oc2ccc3c(c2)OCO3)C1`, the “activity change, negative = inhibition” value is -14.9%.

Regarding `O=C1NCc2ccccc2CC12CCCN2Cc1cnc2ccccc2c1` (centres undefined), the “activity change, negative = inhibition” value was -16.9%.

(Values after PubChem BioAssay AID1671192 (National Center for Advancing Translational Sciences (NCATS), 2021).)
